“And” between values parts separate entries of the source, which are not always exact repeats. Identical values can stand only once. Inconclusive results are not listed. The source made the active and inactive calls. Unless noted, calls follow the shape of the dose curve; as a rule, active = well fitted curve in either direction with a large enough effect (not every such curve was filed as active); inconclusive = small, poorly fitted or top-dose-only effect, or another doubt; inactive = flat fitted curve, though single readings scatter.
How the values were obtained:
[1] = NFAT Signaling Pathway (AID 444); settings: Jurkat NFAT-bla M1, carbachol, beta-lactamase ratio, 5 h; at 17.2 µM (top of the series) unless noted;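 also: carbachol stimulus at about its EC50 of 1 µM final; % is scaled to controls: 0 for no effect and ±100 for the full control effect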
In short: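 Jurkat cells carrying an NFAT-driven β-lactamase reporter and co-transfected muscarinic M1 receptor were treated with compound plus carbachol (1 uM final, an EC50 level) for 5 h at 37 °C. CCF4 loading followed for 1 h at RT; 460/530 nm ratio gave %activity.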

[2] = Stat Signaling Pathway (AID 446); settings: ME-180 SIE beta-lactamase reporter, IL-6 stimulated, 5 h; at 17.2 µM (top of the series) unless noted;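 also: ME-180 cervical cancer cells given 40 pM IL-6 alongside compound; SIE-controlled beta-lactamase reporter measured as 460/530 nm FRET emission ratio; % is scaled to controls: 0 for no effect and ±100 for the full control effect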
In short: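 ME-180 SIE-bla cells; overnight plating; cpd + IL-6 40 pM, 5 h, 37 C; LiveBLAzer 2.5 h RT; 460/530 nm emission ratio. Normalized to 300 pM IL-6 and 125 nM JAK inhibitor controls.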

[3] = Cell Viability - BJ (AID 421; calls by dose curve;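 also: potency is read from the fitted curve at half-maximal effect; cells exposed to compound for 40 hours at 37 °C before readout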); settings: BJ fibroblast viability, qHTS
In short: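 Luminescent ATP signal (CellTiter-Glo, 20 min at room temperature) served as the read-out of viable BJ cells after 40 hours of compound treatment. Responses were scaled between DMSO and 100 uM tamoxifen, and AC50 values were obtained by Hill modeling.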

[4] = Cell Viability - SK-N-SH (AID 435; calls by dose curve;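 also: potency is read from the fitted curve at half-maximal effect; compound exposure lasted 40 h at 37 °C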); settings: SK-N-SH neuroblastoma cell viability qHTS
In short: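 Human neuroblastoma line, 40 h exposure at 37 °C, ATP quantified via luciferase luminescence; DMSO and 100 uM tamoxifen define 0 and 100% inhibition for AC50 fitting.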

[5] = Cell Viability - N2a (AID 540; active = well fitted curve in the direction sought with a large enough effect; an effect the other way counts as inactive or inconclusive; also: nearly all actives have a fitted effect of over 45% in size; also: potency is read from the fitted curve at half-maximal effect;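 as to activity change, negative = cytotoxicity: plate controls were DMSO alone for no effect and tamoxifen control for full effect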); settings: N2a mouse neuroblastoma cell viability; activity change, negative = cytotoxicity: at 92.2 µM (top of the series)
In short: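 Mouse neuroblastoma N2a cells (1500/well) were preincubated 5 hr at 37 °C, then exposed to compounds for 40 hr at 37 °C in complete medium. Viability was read as intracellular ATP by CellTiter-Glo luminescence; AC50 from Hill fits.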

[6] = Cell Viability - SH-SY5Y (AID 544; active = well fitted curve in the direction sought with a large enough effect; an effect the other way counts as inactive or inconclusive; also: nearly all actives have a fitted effect of over 55% in size; also: potency is read from the fitted curve at half-maximal effect;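 as to viability change, negative = cytotoxic: 0% = DMSO alone and -100% = 100 µM tamoxifen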); settings: SH-SY5Y neuroblastoma cell viability; viability change, negative = cytotoxic: at 92.2 µM (top of the series)
In short: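 Human neuroblastoma SH-SY5Y cells (1500/well) in complete medium were exposed to compounds for 40 hr at 37 °C; intracellular ATP was then quantified by CellTiter-Glo luminescence after 20 min at room temperature. AC50 came from Hill-equation concentration-response fits.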

[7] = Cell Viability - Renal Proximal Tubule (AID 545; active = well fitted curve in the direction sought with a large enough effect; an effect the other way counts as inactive or inconclusive; also: nearly all actives have a fitted effect of over 40% in size; also: potency is read from the fitted curve at half-maximal effect;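 as to activity change, negative = cytotoxicity: 0% = DMSO only and -100% = 100 µM tamoxifen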); settings: renal proximal tubule cells viability, primary cells of rat origin; activity change, negative = cytotoxicity: at 91.7 µM (top of the series)
In short: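 In this qHTS format, normal rat kidney-derived proximal tubule cells in complete culture medium receive compound titrations, then sit 40 hours at 37 °C before luciferase-based ATP quantitation; potency is reported as AC50 from concentration-response curves.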

[8] = Cellular Toxicity (caspase-3) HepG2 (AID 654; active = well fitted curve in the direction sought with a large enough effect; an effect the other way counts as inactive or inconclusive;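 also: cells exposed to compound for 16 hours before reading; 0% = DMSO alone and 100% = caspase signal from 100 µM tamoxifen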); settings: HepG2 caspase-3 activation, luminescence; series mostly up to 92.2 µM
In short: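 HepG2 cells (1500/well) in complete medium were treated with compounds for 16 hr at 37 °C. Caspase-3/7 activity was then read as luminescence from peptide-aminoluciferin cleavage. AC50 came from Hill fits, normalized to DMSO and 100 uM tamoxifen.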

[9] = Cellular Toxicity (caspase-3) HUV-EC-C (AID 656; active = well fitted curve in the direction sought with a large enough effect; an effect the other way counts as inactive or inconclusive;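 also: 0% = DMSO basal and 100% = 100 µM tamoxifen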); settings: HUV-EC-C cells, caspase-3 activation (apoptosis); series mostly up to 92.2 µM
In short: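 Concentration-dependent caspase 3/7 induction was assessed in HUV-EC-C cells exposed for 16 hours. Data scaled between DMSO and tamoxifen (100 uM) controls.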

[10] = Cellular Toxicity (caspase-3) N2a (AID 665; active = well fitted curve in the direction sought with a large enough effect; an effect the other way counts as inactive or inconclusive;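 also: compound exposure lasted 16 h at 37 °C before readout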); settings: N2a cells, luminescence; Potency: caspase-3 activation; series mostly up to 92.2 µM
In short: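 Mouse N2a neuroblastoma cells (1500/well) were treated with compounds for 16 h at 37 °C, then caspase-3/7 activity was read by Caspase-Glo luminescence after 1 h at room temperature. Data were normalized to DMSO and 10 uM staurosporine; AC50 from Hill fits.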

[11] = Cellular Toxicity (caspase-3) Renal Proximal Tubule (AID 667; active = well fitted curve in the direction sought with a large enough effect; an effect the other way counts as inactive or inconclusive;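 also: cells exposed to compound for 16 hours at 37 °C before detection; 0% = DMSO basal and 100% = 10 µM staurosporine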); settings: renal proximal tubule cells, primary cells freshly taken from rat, solvent-only wells 0%, staurosporine 100%; series mostly up to 91.7 µM
In short: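 Caspase-Glo 3/7 read-out, rat primary kidney proximal tubule cells. Compound exposure 16 h, 37 °C; detection after 1 h at RT. Activity scaled to DMSO and 10 uM staurosporine.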

[12] = molecular target: Cytochrome P450 3A4 (Homo sapiens) (UniProt P08684); test: qHTS Assay for Activators of Cytochrome P450 3A4 (AID 885; active = well fitted curve in the direction sought with a large enough effect; an effect the other way counts as inactive or inconclusive; also: nearly all actives have a fitted effect of over 65% in size); settings: recombinant CYP3A4, Luciferin-PPXE luminescence, 60 min; series mostly up to 57.1 µM
Chain of Cytochrome P450 3A4 (Homo sapiens) (P08684 whole entry, looked up): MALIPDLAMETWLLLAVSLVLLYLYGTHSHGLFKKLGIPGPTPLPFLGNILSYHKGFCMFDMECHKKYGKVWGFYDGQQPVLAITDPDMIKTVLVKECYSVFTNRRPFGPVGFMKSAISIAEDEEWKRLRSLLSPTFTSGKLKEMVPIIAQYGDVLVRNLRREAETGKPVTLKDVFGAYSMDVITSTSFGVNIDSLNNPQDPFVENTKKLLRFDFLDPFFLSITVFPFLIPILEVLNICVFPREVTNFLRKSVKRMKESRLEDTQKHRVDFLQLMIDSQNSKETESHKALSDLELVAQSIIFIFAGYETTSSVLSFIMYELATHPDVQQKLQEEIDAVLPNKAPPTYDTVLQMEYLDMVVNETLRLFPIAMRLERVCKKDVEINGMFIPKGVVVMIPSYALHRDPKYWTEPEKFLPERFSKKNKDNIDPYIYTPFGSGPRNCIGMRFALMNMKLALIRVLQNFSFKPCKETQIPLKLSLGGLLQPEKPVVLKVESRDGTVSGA
In short: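 20nM CYP3A4 + 25uM Luciferin-PPXE (=KM), 200mM KPO4; cpd 10 min RT; NADPH regen, 60 min RT; stop w/ detection buffer, 20 min; luminescence. Normalized to 57 uM ketoconazole.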

[13] = molecular target: Peroxisome proliferator-activated receptor alpha (Homo sapiens) (UniProt Q07869); test: qHTS assay for small molecule agonists of the peroxisome proliferator-activated receptor alpha (PPARalpha) signaling pathway (AID 651778; active = well fitted curve in the direction sought with a large enough effect; an effect the other way counts as inactive or inconclusive; also: % of control where 0% means no effect); settings: PathHunter PPARalpha complementation, chemiluminescence, 6 h; max response: hits give high values
Chain of Peroxisome proliferator-activated receptor alpha (Homo sapiens) (Q07869 whole entry, looked up): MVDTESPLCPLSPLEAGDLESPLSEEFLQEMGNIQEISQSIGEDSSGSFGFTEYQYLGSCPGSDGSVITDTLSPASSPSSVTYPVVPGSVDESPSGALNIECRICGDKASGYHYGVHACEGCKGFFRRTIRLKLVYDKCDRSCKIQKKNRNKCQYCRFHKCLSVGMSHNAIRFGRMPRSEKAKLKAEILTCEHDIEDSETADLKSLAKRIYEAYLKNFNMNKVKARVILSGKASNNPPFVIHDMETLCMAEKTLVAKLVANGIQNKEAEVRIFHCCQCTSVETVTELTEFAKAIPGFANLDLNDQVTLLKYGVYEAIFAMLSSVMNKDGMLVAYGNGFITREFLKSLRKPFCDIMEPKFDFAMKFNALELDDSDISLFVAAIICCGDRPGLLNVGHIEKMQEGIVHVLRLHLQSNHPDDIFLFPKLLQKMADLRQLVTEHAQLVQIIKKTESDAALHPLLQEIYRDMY
In short: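 Cells plated at 2,000/well and held overnight at 37 C, 5% CO2, then compound added by pin tool for 6 hr; after PathHunter detection reagent and 60 min at room temperature, chemiluminescence from enzyme complementation was read.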

[14] = qHTS assay for cell viability of HEK293 cells (AID 743288; active = well fitted curve in the direction sought with a large enough effect; an effect the other way counts as inactive or inconclusive; also: % is scaled to controls: 0 for no effect and ±100 for the full control effect; nearly all actives have a fitted effect of over 50% in size); settings: ATP luminescence (CellTiter-Glo), 18 h; max response: hits give low values
In short: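 Luminescent ATP quantitation served as the viability read-out. Cells (parental HEK293, 2,000/well) received compounds after at least 5 h at 37 C and were exposed for 18 h before a 30 min room-temperature reagent step.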

[15] = qHTS assay for cell viability of the p53RE-bla HCT-116 cell line (AID 743292; active = well fitted curve in the direction sought with a large enough effect; an effect the other way counts as inactive or inconclusive; also: % is scaled to controls: 0 for no effect and ±100 for the full control effect; nearly all actives have a fitted effect of over 55% in size); settings: p53RE-bla HCT-116 viability, ATP luminescence, 16 h; series mostly up to 95 µM
In short: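 Quantitative high-throughput format: compounds in DMSO were pinned onto p53RE-bla HCT-116 cells (4,000/well) and incubated 16 h at 37 C. Total intracellular ATP, read by CellTiter-Glo luminescence, reflects viable cell number.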

[16] = molecular target: Glucocorticoid receptor (Homo sapiens) (UniProt P04150); test: GR-GFP Redistribution (AID 450;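 active = compounds whose dose series gives a full or clear partial fitted curve of increased nuclear translocation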; also: potency is read from the fitted curve at half-maximal effect); settings: U2OS GR-GFP nuclear translocation, laser cytometry, 2 h; series mostly up to 20.6 µM
Chain of Glucocorticoid receptor (Homo sapiens) (P04150 whole entry, looked up): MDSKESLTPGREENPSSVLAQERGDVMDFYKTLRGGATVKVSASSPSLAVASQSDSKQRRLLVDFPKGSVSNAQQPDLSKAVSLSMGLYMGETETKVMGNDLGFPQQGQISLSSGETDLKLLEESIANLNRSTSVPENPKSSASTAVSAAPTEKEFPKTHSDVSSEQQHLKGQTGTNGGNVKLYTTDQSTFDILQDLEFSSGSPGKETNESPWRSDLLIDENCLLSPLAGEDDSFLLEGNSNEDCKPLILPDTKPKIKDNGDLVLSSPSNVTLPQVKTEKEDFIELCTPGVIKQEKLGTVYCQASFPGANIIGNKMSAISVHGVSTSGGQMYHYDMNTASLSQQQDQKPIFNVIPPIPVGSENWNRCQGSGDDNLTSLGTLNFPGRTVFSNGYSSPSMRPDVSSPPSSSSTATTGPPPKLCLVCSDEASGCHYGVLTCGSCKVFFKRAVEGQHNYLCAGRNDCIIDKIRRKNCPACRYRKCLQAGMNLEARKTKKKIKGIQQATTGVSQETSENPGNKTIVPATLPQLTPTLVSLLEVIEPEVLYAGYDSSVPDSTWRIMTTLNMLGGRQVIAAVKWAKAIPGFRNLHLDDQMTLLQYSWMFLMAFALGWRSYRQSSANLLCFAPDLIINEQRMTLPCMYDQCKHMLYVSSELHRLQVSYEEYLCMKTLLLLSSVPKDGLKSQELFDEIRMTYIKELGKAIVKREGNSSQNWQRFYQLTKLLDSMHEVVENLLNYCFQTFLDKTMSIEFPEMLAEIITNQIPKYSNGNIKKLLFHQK

N#Cc1c(N2CCCCC2)nc(N2CCCCC2)c2c1CCN(Cc1ccccc1)C2
inactive: activity change, negative = inhibition [1] -13% | activity, negative = inhibition [2] 17.8%

Nc1ccc2cc3ccccc3cc2c1
inactive: Potency [3] > 92 µM | Potency [4] > 92 µM | Potency [5] | Potency [6] | Potency [7] | Potency [8] | Potency [9] | Potency [10] | outcome [11] | Potency [12] | max response [13] -3.75% | max response [14] -16.2% | Potency [15]

CCCCCOc1ccc(Cl)cc1CN1CCOCC1
inactive: activity change, negative = inhibition [1] 4.03% | activity, negative = inhibition [2] 4.37% | Potency [16] > 20.6 µM

c1cc(OCC2CO2)cc(OCC2CO2)c1 (configuration not stated)
active: Potency [3] 27.4 µM | Potency [4] 9.23 µM | Potency [5] 31.6 µM | Potency [6] 0.251 µM | Potency [7] 31.6 µM
inactive: Potency [8] | Potency [10] | outcome [11] | max response [13] -3.13% and -3.49% | max response [14] -14.2% | Potency [15]

CCCOc1ccc(N2C(=O)C3ON(c4ccccc4)C(c4ccc(O)c(OC)c4)C3C2=O)cc1 (configuration not stated)
inactive: activity change, negative = inhibition [1] 10.7% | activity, negative = inhibition [2] -20% | Potency [16] > 20.6 µM

Cc1nc(NCCN)c(C#N)c2c1COC(C)(C)C2
inactive: activity change, negative = inhibition [1] -1.13% | activity, negative = inhibition [2] 7.79% | Potency [16] > 20.6 µM

CCOc1ccc(-c2nnc3sc(COc4ccccc4)nn23)cc1
inactive: activity change, negative = inhibition [1] 4.76% | activity, negative = inhibition [2] 4.42% | Potency [16] > 20.6 µM

Cc1cc(=O)[nH]c(SCC(=O)c2ccccc2)c1C#N
inactive: activity change, negative = inhibition [1] 14.5% | activity, negative = inhibition [2] -5.21% | Potency [16] > 20.6 µM

COc1ccc(C(=O)N/C(N)=N/c2nc3ccccc3o2)cc1
inactive: activity change, negative = inhibition [1] -19% | activity, negative = inhibition [2] -5.99% | Potency [16] > 20.6 µM

CC(=NC1CCCC1)c1c(C)[nH]n(-c2nc3ccccc3s2)c1=O
inactive: activity change, negative = inhibition [1] -20.1% | activity, negative = inhibition [2] -8.78% | Potency [16] > 20.6 µM

Cn1c(Cl)nc2c1c(=O)n(Cc1cccc(Br)c1)c(=O)n2C
inactive: activity change, negative = inhibition [1] -23.7% | activity, negative = inhibition [2] 12.7% | Potency [16] > 20.6 µM

COc1cccc(-c2nc(NCc3ccco3)c3ccccc3n2)c1O
inactive: activity change, negative = inhibition [1] 7.35% | activity, negative = inhibition [2] -8.59% | Potency [16] > 20.6 µM

Nc1nnc(Cc2ccc(Cl)c(Cl)c2)s1
inactive: activity change, negative = inhibition [1] 2.08% | activity, negative = inhibition [2] 4.97% | Potency [16] > 20.6 µM

CCCSc1nnc(NC(=O)Nc2ccccc2)s1
inactive: activity change, negative = inhibition [1] -25.9% | activity, negative = inhibition [2] -19.6% | Potency [16] > 20.6 µM

Cn1c(=O)c2c(nc(Oc3ccc4c(c3)OCO4)n2Cc2ccc(Br)cc2)n(C)c1=O
inactive: activity change, negative = inhibition [1] -5.35% | activity, negative = inhibition [2] -4.55% | Potency [16] > 20.6 µM

O=C(O)CSCC(=O)Nc1ccc(S(=O)(=O)N2CCCCC2)cc1
inactive: activity change, negative = inhibition [1] 5.47% | activity, negative = inhibition [2] 23% | Potency [16] > 20.6 µM

COc1ccc(-c2nn3c(C4CCCCC4)nnc3s2)cc1OC
inactive: activity change, negative = inhibition [1] -3.44% | activity, negative = inhibition [2] 16.5% | Potency [16] > 20.6 µM

Cc1cc(C)n(S(=O)(=O)Cc2ccccc2)n1
inactive: activity change, negative = inhibition [1] -1.74% | activity, negative = inhibition [2] 14.5% | Potency [16] > 20.6 µM

CCC1(C)Cc2c(C#N)c(N)sc(=S)c2CO1 (configuration not stated)
inactive: activity change, negative = inhibition [1] -12.1% | activity, negative = inhibition [2] -10.3% | Potency [16] > 20.6 µM

CCOC(=O)N1CCN(c2ncnc3c2cnn3-c2ccc(OC)cc2)CC1
inactive: activity change, negative = inhibition [1] 10.2% | activity, negative = inhibition [2] -2.17% | Potency [16] > 20.6 µM

Reference: PubChem BioAssay (NCATS)
